This note sets out measurements from PubChem BioAssay AID651593 (National Center for Advancing Translational Sciences (NCATS), 2012).

Out of some 1,100 compounds screened, about 860 (78%) were called active. Not shown: some 19% with an inconclusive outcome. The call rests on the fitted dose curve; in most records, active means well fitted activation curve with a large enough effect; inconclusive means small, poorly fitted or top-dose-only effect; inactive means flat fitted curve, though single readings scatter. The set was probably picked from earlier hits. This is one part of the list.
Potency means the concentration at half of the fitted maximal effect.

The assay is described as follows: qHTS of Nrf2 Activators: Hit Validation in Primary Assay. Further: nearly all actives have a fitted effect of over 70% in size. On activation: 0% is about no effect. The note with it: Nrf2/ARE reporter cell assay; Potency: activation; series mostly up to 46.1 µM; activation: at the top concentration. The gist of the method:
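AREc32 cells stably carrying an ARE-driven firefly luciferase, plated overnight, then exposed 24 h at 37 °C to compounds at several concentrations. ARE activation read as luminescence with Steady-Glo after 30 min at room temperature.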
(In general: In qHTS, concentration-response curves come from the screen itself.)
Regarding `CSc1nsc(SC)c1C(=O)Nc1ccc(Cl)cc1`, the Potency was 4.61 µM (active).
On the same count and under the same terms, the result for `CC(=O)Nc1ccc(O)c(-c2nc3ccccc3s2)c1` reads 2.06 µM (active); that for `O=C(/C=C/c1ccco1)Nc1cccc2cccnc12`, 0.82 µM (active).
Still for that read-out and setting: the figure for `Fc1ccccc1-c1nc(-c2ccc(Cl)cc2)no1` is 3.26 µM (active); for `Fc1ccc2cc(-c3ccsc3)ncc2c1` it is 7.31 µM (active); for `Cc1ccc(-c2nc3sc(C#N)c(N)n3c(=O)c2C#N)cc1` it is 8.2 µM (active).
On the same count and under the same terms, the figure for `CS(=O)(=O)Cc1nc2ccccc2oc1=O` is 20.6 µM (active); for `Cc1ccc2nc(N(CCN(C)C)C(=O)/C=C/c3cccs3)sc2c1` it is 4.61 µM (active); for `O=C(Nc1cc(Br)ccc1O)c1cnn2c(C(F)F)cc(C3CC3)nc12` it is 3.26 µM (active).
As for `COc1cccc(C(=O)Nc2cc(C)c3c(=O)oc4ccccc4c3n2)c1`, the Potency is 2.06 µM (active).
On the same count and under the same terms, the figure for `C=C1C2=C(C(=O)N1OC)[C@@H](O)[C@@](C)(O)[C@@H](CCCCC)O2` is 23.1 µM (active).
Consider `C[C@H]1CCC[C@]2(C)C[C@H]3OC(=O)C(CN4CCCCCC4)[C@H]3C=C12` (stereo partly drawn), for which the Potency was 5.8 µM (active).
Same read-out and setting: the figure for `O=c1cc(-c2ccco2)nc(SCc2cccc(Cl)c2)[nH]1` is 1.16 µM (active); for `CC(C)=NNc1cnnc2ccc([N+](=O)[O-])cc12` it is 18.4 µM (active); for `Cc1ccc(C(=O)/C=C/c2ccc(-c3ccccc3[N+](=O)[O-])o2)cc1` it is 2.06 µM (active).
For the compound `O=C(c1ccco1)c1cn(CC(=O)N2CCCc3ccccc32)c2ccccc12`, the “activation” value is 7.56% (inactive).
`CC(C)c1ccc(NC(=O)c2cc(Br)ccc2Br)cc1`: the Potency is 5.8 µM (active).
`Cc1ccc([N+](=O)[O-])cc1NC(=O)c1ccccc1`: the Potency was 7.31 µM (active).
Same read-out and setting: the figure for `N#C/C(=C\C=C\c1ccccc1)C(=O)NCc1cccnc1` is 2.31 µM (active); for `O=C1c2ccccc2C(=O)c2c(Nc3ccc(CCO)cc3)ccc(O)c21` it is 2.31 µM (active); for `CSc1ccc(C2NN=C(c3ccccc3)S2)cc1` (stereo not drawn) it is 2.31 µM (active).
The same measure, in the same setting: the result for `Cc1cc(C)c(-n2c(SCCS(=O)(=O)c3ccc(F)cc3)n[nH]c2=O)c(C)c1` reads 20.6 µM (active).
`Cc1cc(-c2cccs2)nc(-n2cccc2)n1`: the Potency was 5.17 µM (active).
Turning to `CC(C)(C)C(=O)/C=c1\[nH]c(=O)/c(=C\c2ccccc2F)s1`, the Potency was 2.31 µM (active).
Same read-out and setting: the figure for `O=c1oc2ccccc2nc1/C=C(\O)c1ccc(Br)cc1` is 20.6 µM (active); for `COC(=O)c1sccc1NC(=O)c1ccc(Br)o1` it is 9.2 µM (active).
On the same count and under the same terms, the figure for `CCOC(=O)c1ccc(NC(=O)c2nc(S(=O)(=O)Cc3ccccc3)ncc2Cl)cc1` is 3.66 µM (active); for `O=C(NC(=S)Nc1cc(C(F)(F)F)ccc1Cl)c1ccccc1` it is 2.91 µM (active).
In the case of `O=C(NNC(=O)C12CC3CC(CC(C3)C1)C2)c1cccc([N+](=O)[O-])c1`, the “activation” value is 26.6% (inactive).
With `COc1ccc(C2CC(c3cccs3)=Nc3ccccc3S2)cc1OC` (stereo not drawn), the Potency is 20.6 µM (active).
Take `CSc1ccccc1NC(=O)COC(=O)/C=C/c1ccco1`: the Potency was 1.16 µM (active).
Still for that read-out and setting: the figure for `O=C1COc2ccc(C(=O)COC(=O)/C=C/c3ccco3)cc2N1` is 2.06 µM (active); for `CCn1c(/C=C/c2ccccc2F)nc2ccccc2c1=O` it is 2.31 µM (active); for `c1ccc(Cc2c(-c3ccco3)nc3c4ccccc4ccn23)cc1` it is 9.2 µM (active).
The same measure, in the same setting: the figure for `O=C(Nc1ccccc1O)c1cccc(NC(=O)c2ccco2)c1` is 4.11 µM (active); for `COC(=O)c1sccc1NC(=O)c1ccc(Br)s1` it is 7.31 µM (active).
Take `COC(=O)c1sccc1NC(=O)c1cc(C)on1`: the Potency was 16.4 µM (active).
The same measure, in the same setting: the figure for `COC(=O)[C@@]1(Sc2ccc(C)cc2)CC(=O)N(C(=O)/C=C/c2ccccc2)[C@@H]1c1ccccc1` is 3.66 µM (active); for `COc1cccc(-c2nc(-c3ccccc3)no2)c1` it is 2.91 µM (active).
For `N/C(=N\OC(=O)c1cccc2ccccc12)c1cccnc1`, the “activation” value was 5.33% (inactive).
Take `O=S(=O)(c1ccc(F)cc1)c1snnc1-c1ccccc1`: the Potency was 18.4 µM (active).
As for `Oc1ccccc1C1CC(c2cccs2)=NC(c2ccc(Cl)cc2)N1` (stereo not drawn), the Potency is 13 µM (active).
Same read-out and setting: the result for `CC(C)c1ccc(NC(=O)c2sccc2-n2cccc2)cc1` reads 2.59 µM (active); that for `O=C(CSc1ccc(-c2ccco2)nn1)N1CCCC1`, 1.84 µM (active); that for `O=C(CCCCCCC(=O)Nc1ccccc1)NO`, 2.31 µM (active).
Still for that read-out and setting: the figure for `N#C/C(=C\c1ccccc1[N+](=O)[O-])c1nc(C2CC2)cs1` is 11.6 µM (active).
Same read-out and setting: the figure for `O=C(Nc1cccc2ncccc12)c1ccc(Cl)cc1` is 2.59 µM (active); for `O=C(Nc1ccc(F)cc1F)c1cc(-c2ccco2)nc2ccccc12` it is 0.731 µM (active); for `O=[N+]([O-])c1cccc2ccc(/C=C/c3cccc(Br)c3)nc12` it is 1.84 µM (active).
`CC1Sc2n(c3ccccc3[n+]2C)N=C1c1ccccc1` (stereo not drawn): the Potency is 7.31 µM (active).
On the same count and under the same terms, the figure for `COc1cc(/C=N/Nc2nc3ccccc3s2)ccc1OC(=O)c1ccccc1F` is 4.61 µM (active); for `COC(=O)c1sccc1NC(=O)c1ccccc1` it is 20.6 µM (active).
The same measure, in the same setting: the result for `Clc1ccc(-c2ccnc(-n3cccc3)n2)s1` reads 2.59 µM (active); that for `c1coc(-c2ccnc(-n3cccc3)n2)c1`, 2.59 µM (active).
With `CSc1ccc(-c2cc(=O)c3ccccc3o2)cc1`, the Potency is 2.06 µM (active).
The same measure, in the same setting: the result for `O=C(Nc1cc2nn(-c3ccccc3)nc2cc1Cl)c1ccco1` reads 1.64 µM (active); that for `Cc1cc(C)cc(OC(=O)CS(=O)c2ccc(C(F)(F)F)cc2[N+](=O)[O-])c1` (stereo not drawn), 18.4 µM (active); that for `O=C(Nc1cccnc1)C1(F)C(F)(F)C(F)(F)C(F)(F)C(F)(F)C1(F)F`, 14.6 µM (active).
Take `O=c1cc(-c2ccccc2)nc2c(Cl)cc(Cl)cn12`: the Potency was 3.66 µM (active).
On the same count and under the same terms, the result for `C/C(=N\Nc1ccccn1)c1cccs1` reads 14.6 µM (active).
In the case of `Cc1csc(-c2ccc3cc(Cl)cc(Cl)c3n2)n1`, the Potency was 2.59 µM (active).
Regarding `CC(=O)Nc1nc2cccc([N+](=O)[O-])c2s1`, the Potency was 1.84 µM (active).
As to `Cc1sc(NC(=O)c2ccco2)c(CN2CCCCC2)c1C`, the “activation” value is 9.37% (inactive).
For `O=C(Nc1ccccc1)c1cc([N+](=O)[O-])ccc1Cl`, the Potency is 1.46 µM (active).
For the compound `N#Cc1cnc2cc(-c3ccccc3)nn2c1N`, the Potency was 6.51 µM (active).
In the case of `Cc1nc(/N=C(\N)NC(=O)c2ccccc2)nc2ccccc12`, the Potency is 2.31 µM (active).
The same measure, in the same setting: the figure for `Cc1ccccc1OCC(=O)Nc1ccccc1CO` is 6.51 µM (active); for `CCc1nc(N)c(C#N)c(-c2ccco2)c1C` it is 1.64 µM (active).
